Our source for the growth values is PubChem BioAssay (NCI).

The structures appear in SMILES notation. The panel holds about 83,000 compounds, 20% with a hit somewhere; the sample as a whole holds those more often.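 Results are percent growth after 48 hours of single-concentration exposure. 100 means growth as in untreated cells, lower positive values show inhibition; negative values down to -100 show cell death.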 Unmarked numbers belong to inactive results. Active and inactive are the calls of the source. The calls were made as follows: active = growth percent below 10; inactive = the rest.

Holding throughout (test): NCI-60 one-dose screen, 48 h (100 = growth as untreated, 0 = no growth, -100 = all killed)
Holding throughout (conditions): 10 µM unless noted

In assay [1] the test system is NCI-H23 lung.
In assay [2] the test system is NCI-H226 lung.
Assay [3] concerns NCI-H322M lung.
In assay [4] the test system is HOP-62 NSCLC.
In assay [5] the test system is NCI-H460 lung.
Assay [6] deals with HOP-92 NSCLC.
Assay [7] has as its system NCI-H522 lung.
Assay [8] deals with A549/ATCC NSCLC.
The test system of assay [9] is 786-0 renal.
Assay [10] deals with COLO 205 colon.
Assay [11] relates to DU-145 prostate.
The subject of assay [12] is K-562 leukemia.
Assay [13] deals with MALME-3M melanoma.
Assay [14] has as its system MDA-MB-231 breast.
In assay [15] the test system is RXF 393 renal.
For assay [16], the system named is SF-268 CNS.
In assay [17] the test system is SF-295 CNS.
Assay [18] has as its system SF-539 CNS.
Assay [19] deals with UACC-257 melanoma.
Assay [20] has as its system M14 melanoma.

For `Cc1nn(-c2ccccc2)c(N2CCCCC2)c1/C=N/NC(=O)Cn1c(=O)sc2ccccc21`, the growth was 82.6% in assay [1]; 92.8% in assay [2]; 76.3% in [3]; 77.3% in assay [4]; 81.5% in assay [5]; 65.6% in assay [6]. In addition, the growth in assay [7] is 64.9%; in assay [8], 66%; in assay [9], 97.2%; in assay [10], 88.2%; in assay [11] it was 95.8%; in [12], 43.4%. Besides, the growth in [13] is 101%; in assay [14], 79%; in [15], 89.9%; in assay [16], 79.2%; in assay [17] it was 56.7%; in [18], 92.2%. Moreover, the growth in assay [19] is 95.2%; in assay [20], 72.2%.

Regarding `Cn1cc(-c2nc(-c3c[nH]c4ccncc34)cs2)c2cc(Br)ccc21`, the growth in assay [1] was -64.2% (active); in [2], 0.662% (active); in assay [3], -93.1% (active); in assay [4], -69.7% (active); in assay [5], -71.4% (active); in [6], -91.9% (active). The growth in assay [7] was -70.8% (active); in assay [8], -70.3% (active); in [9] it was -78.5% (active); in assay [10], -71.1% (active); in [11], -95.9% (active); in [12], -54.2% (active). Moreover, the growth was -79.2% (active) in assay [13]; -80.7% (active) in assay [14]; -94.4% (active) in [15]; -73.7% (active) in [16]; -78% (active) in [17]; -98% (active) in assay [18]. Further, the growth is -46.4% (active) in assay [19] and -74.2% (active) in [20].

As for `COc1ccc(-c2ccc(=O)oc2C#Cc2cc(OC)c(OC)c(OC)c2)cc1O`, the growth in [1] is 44.2%; in assay [2] it was 51.7%; in assay [3], 31.5%; in assay [4], -28.1% (active); in assay [5], -4.6% (active); in [6], 51.4%. The growth is 4.45% (active) in [7]; 28.7% in assay [8]; 11.8% in assay [9]; 47.2% in assay [10]; -4.48% (active) in assay [11]; 0.484% (active) in assay [12]. The growth in assay [13] is 48%; in assay [14] it was 30.4%; in assay [15], -13.2% (active); in [16], 20.5%; in assay [17], -20.6% (active); in assay [18], -28.7% (active). Besides, the results for the growth in assay [19] and in assay [20] were 35.7% and -44.5% (active), respectively.

On to `O=c1oc2c(cnc3ccccc32)cc1-c1cccs1`, for which the growth in assay [1] was 101%; in assay [2], 107%; in assay [3], 104%; in assay [4] it was 100%; in assay [5], 112%; in assay [6], 102%. Moreover, the growth is 104% in [7]; 104% in [8]; 98.8% in [9]; 106% in assay [10]; 113% in assay [11]; 94.1% in assay [12]. Further, the growth in assay [13] was 103%; in assay [14], 107%; in [15], 112%; in assay [16], 100%; in [17], 105%; in assay [18] it was 105%. Moreover, the figures for the growth in assay [19] and in assay [20] were 108% and 104%, respectively.

With `CN1C(=O)/C(=C/c2ccc(C(=O)Nc3ncc(Cc4ccc(F)cc4)s3)cc2)SC1=S`, the growth in assay [1] is 62.1%; in [2], 65.3%; in [3] it was 52%; in assay [4], 44.9%; in assay [5], 20.2%; in assay [6], 44.2%. Moreover, the growth was 39% in assay [7]; 46.8% in assay [8]; 51.9% in [9]; 72.3% in assay [10]; 38.8% in [11]; 44.7% in assay [12]. For the same compound, the growth in assay [13] was 47.1%; in assay [14] it was 56.2%; in assay [15] it was 36.8%; in [16], 49.1%; in assay [17] it was 24.3%; in assay [18], 38.4%. Besides, the growth in assay [19] was 65.6%; in assay [20] it was 19.6%.

Take `COc1ccc(NC(=O)c2ccc(C(=O)Nc3ccc(OC)cc3OC)cc2)c(OC)c1`: the growth in [1] is 75.3%; in [2] it was 71.5%; in assay [3] it was 91.3%; in assay [4], 33.6%; in assay [5] it was 95.9%; in [6], -19.3% (active). Moreover, the growth in assay [7] was 76.4%; in [8], 85%; in assay [9], 51.2%; in assay [10], 115%; in [11] it was 94.6%; in assay [12], 110%. Moreover, the growth in [13] is 84.5%; in assay [14], 53.1%; in [15] it was 40.5%; in [16], 29.7%; in assay [17], 57.3%; in assay [18], 35.8%. The growth in [19] is 90.6%; in assay [20] it was 79.8%.

On to `Cc1ccccc1OCC(O)COc1ccccc1C`, for which the growth was 404% in [1]; 97.9% in assay [2]; 95.4% in assay [3]; 96.2% in assay [4]; 96.8% in assay [5]; 93.9% in assay [6]. Also, the growth in [7] is 77%; in assay [8], 84.2%; in [9], 100%; in assay [10], 98.2%; in assay [11], 120%; in assay [12], 114%. In addition, the growth in [13] is 88.5%; in assay [14] it was 103%; in assay [15], 80.5%; in assay [16] it was 99.4%; in [17], 98.5%; in assay [18] it was 95.9%. Moreover, the growth in assay [19] is 89.2%; in assay [20], 98.5%.

With `C=C1C(=O)O[C@H]2[C@H]1CC/C(COC(=O)NCc1ccc(Cn3c(=O)sn(-c4ccc(OC)cc4)c3=O)cc1)=C\CC[C@@]1(C)O[C@@H]21`, the growth in [1] was 88.2%; in [2], 94.8%; in assay [3] it was 97.7%; in assay [4], 98.9%; in assay [5], 95.2%; in assay [6], -1.01% (active). In addition, the growth in assay [7] is -65.4% (active); in assay [8], 97.7%; in assay [9] it was 50.9%; in assay [10] it was -51.2% (active); in assay [11], 27%; in assay [12] it was -3.73% (active). Moreover, the growth in assay [13] was -3.77% (active); in [14], 47.7%; in [15] it was 42.3%; in assay [16], 86.5%; in [17], 97.7%; in [18] it was 82.1%. Also, the growth in assay [19] was 65.3%; in assay [20] it was 25.7%.

Turning to `COC(=O)c1c2c(n3ccc(C)cc13)C(=O)c1ccccc1C2=O`, the growth is 50.9% in assay [1]; 62.1% in assay [2]; 22.1% in assay [3]; 78.4% in assay [4]; 4.07% (active) in [5]; 76.7% in assay [6]. For the same compound, the growth is 47.5% in assay [7]; -41.6% (active) in [8]; 80.3% in assay [9]; 42.5% in assay [10]; 75.2% in [11]; 60.8% in assay [12]. Also, the growth in [13] is 62.2%; in assay [14], 77.9%; in [15], 75.9%; in [16], 74.9%; in assay [17] it was 67.6%; in assay [18], 94.8%. The results for the growth in assay [19] and in assay [20] were 72.4% and 63.5%, respectively.

As to `CN1CCCc2cc(/C=C3/SC(=S)N(CCc4ccc(O)cc4)C3=O)ccc21`, the growth in [1] was 94.1%; in assay [2], 88.5%; in assay [3] it was 95.1%; in [4] it was 101%; in [5], 95.1%; in [6] it was 48.3%. Moreover, the growth was 43.8% in assay [7]; 87.3% in assay [8]; 87.6% in assay [9]; 112% in assay [10]; 85.9% in assay [11]; 27.6% in [12]. Also, the growth in [13] was 96.6%; in [14], 81.8%; in assay [15], 94.6%; in assay [16], 76.3%; in assay [17], 99.7%; in assay [18], 84.8%. Also, the growth in [19] is 93.2%; in assay [20], 78.6%.

As to `N#Cc1c(Nc2ccc(F)cc2)n[nH]c1-c1cccs1`, the growth is 85.2% in [1]; 88.9% in [2]; 102% in assay [3]; 110% in [4]; 107% in assay [5]; 87.5% in assay [6]. Also, the growth in [7] is 97.1%; in assay [8], 115%; in [9], 98.3%; in [10], 128%; in assay [11], 113%; in assay [12], 99.2%. The growth in assay [13] was 108%; in assay [14], 89.5%; in assay [15], 112%; in assay [16], 98%; in assay [17], 97.7%; in [18], 98.8%. Further, the growth was 120% in assay [19] and 104% in [20].

For `COc1ccc(C(C)=O)cc1S(N)(=O)=O`, the growth in assay [1] was 98.2%; in assay [2], 101%; in assay [3], 97.1%; in [4], 112%; in assay [5], 104%; in [6], 92%. The growth in assay [7] was 75.6%; in assay [8], 88%; in [9], 89.4%; in assay [10], 115%; in assay [11], 106%; in assay [12], 104%. Further, the growth in assay [13] was 99.3%; in [14], 103%; in assay [15], 102%; in [16], 101%; in assay [17] it was 94.6%; in assay [18], 104%. The growth in [19] is 91.9%; in [20], 95%.

For `C=C1C(=O)O[C@H]2[C@H]1CC/C(COC(=O)c1cc3cc(F)ccc3[nH]1)=C\CC[C@@]1(C)O[C@@H]21`, the growth in assay [1] is -66.4% (active); in [2] it was -41.3% (active); in [3] it was -35.7% (active); in assay [4], -50.8% (active); in assay [5], -59.2% (active); in [6], -84.9% (active). The growth in assay [7] is -68.9% (active); in assay [8], -61.9% (active); in assay [9], -89.6% (active); in assay [10], -68.7% (active); in assay [11] it was -93.1% (active); in assay [12] it was 0.0225% (active). The growth in [13] was -76.4% (active); in assay [14], -70.1% (active); in [15], -84.4% (active); in [16], -71.2% (active); in assay [17], 33%; in assay [18], -87% (active). The growth is -79.5% (active) in [19] and -75.9% (active) in assay [20].
